Mtb BioA inh: inhibitors of Mycobacterium tuberculosis BioA enzyme. purified M. tuberculosis BioA enzyme, plate reader. inhibition, % at 9.99 µM. 360,000 compounds, 0.096% hits. AID 602481; in the data active means inhibition above about 40%; inconclusive means no clear call, values can overlap the other calls
Yp Topo-I inh: inhibitors of Yersinia pestis topoisomerase I; 360,000 compounds, 0.064% hits; Y. pestis Topo-I cleavage product accumulation, plate reader; activity, % at 10 µM; in the data active means activity above about 50%, passing the limit was not always enough; inconclusive means no clear call, values can overlap the other calls
TcdB inh: blocks C. difficile toxin B glycohydrolase activity; P18177; TcdB glycohydrolase enzymatic assay, plate reader; 350,000 compounds, 0.24% hits; inhibition, % at 9.99 µM; in the data active means inhibition above about 10%
BH1578 lux ind: induces V. cholerae light production without autoinducers; V. cholerae BH1578 lux reporter, luminescence, 6 h; activation, % at 18.7 µM; 350,000 compounds, 0.16% hits; AID 588436; in the data active means activation mostly above about 9.7%, no sharp cut-off; inconclusive means no clear call, values can overlap the other calls; inactive means mostly below about 3.7%
FadD28 FP inh: inhibitors of Mycobacterium tuberculosis FadD28 bisubstrate binding | FadD28 bisubstrate probe binding, fluorescence polarization | inhibition, % at 12.5 µM | 360,000 compounds, 0.22% hits; in the data active means inhibition above about 8.5%, passing the limit was not always enough; inconclusive means no clear call, values can overlap the other calls
Numbers stand for hits; . = inactive; ? = inconclusive; / = not tested or not shown; + = active, no number; ! = repeats disagree. Compounds with a hit are over-represented: about 0.58% of the library has one in this group of screens.

SMILES | Mtb BioA inh | Yp Topo-I inh | TcdB inh | BH1578 lux ind | FadD28 FP inh
COc1ccccc1S(=O)(=O)N1CC[C@H]2[C@H](CO)Nc3ccc(-c4ccccc4)cc3[C@H]21 | . | / | . | / | /
CC(=O)C(Sc1nccc(-c2cccs2)n1)C(C)=O | . | . | 14.6 | . | .
CCCN1C(=O)/C(=C\C=C2/Sc3ccccc3N2CCO)SC1=S | / | . | . | . | .
C[C@H]1CN([C@@H](C)CO)S(=O)(=O)c2ccc(-c3ccncc3)cc2O[C@H]1CN(C)Cc1ccncc1 | . | / | / | / | /
Cc1ccccc1-n1ncc2c1CC(C)(C)CC2NC(=O)CCC1=NNC(=O)CC1 (stereo not given) | . | . | . | . | .
CCOC(=O)c1ccc(N=c2sc(C(=O)OC)cc(=O)n2CCCN2CCOCC2)cc1 | . | . | 11.0! | . | .
Oc1ccc(Cc2ccccc2Cl)c(O)c1 | . | . | 13 | . | .
O=C(Cc1ccccc1)CC(CC(=O)c1ccccc1)c1ccccc1 (stereo not given) | . | 56.2 | . | . | .
Cc1ccc(S(=O)(=O)NCc2ccccc2)cc1C(=O)NC1CCCCC1 | . | . | . | . | .
CCC(=O)Nc1ccc2c(c1)C(=O)N(C)[C@@H]1CC[C@H](CC(=O)NCCCN(C)C)O[C@H]1CO2 | . | / | . | / | /
CC(C)(Oc1ccc(Cl)cc1)C(=O)NC1CC1 | . | . | 10.5 | . | .
CCS(=O)(=O)Nc1ccc2c(c1)C(=O)N(C)C[C@H](OC)[C@H](C)CN(CC1CCCC1)[C@@H](C)CO2 | . | / | / | / | /
COc1ccc(Cc2nnc3n2N=C(c2cc4ccccc4o2)CS3)cc1OC | . | 54.2 | / | . | .
COc1ccc(C2=CC3=C(Br)C(=O)C(C)(OC(=O)c4ccco4)C(=O)C3=CO2)cc1 (stereo not given) | . | . | / | . | 10
COc1ccc(-n2nnnc2SCC(=O)c2ccc(O)c(O)c2)cc1 | . | . | / | . | 12
CC(=O)Nc1ccc(N=C(C2=C(O)c3ccccc3C2=O)c2ccccc2)cc1 | / | . | . | . | 14
COc1ccc(CN(C)C[C@H]2OCCCC[C@@H](C)Oc3ccc(NS(=O)(=O)c4cn(C)cn4)cc3C(=O)N([C@@H](C)CO)C[C@H]2C)cc1 | . | / | . | / | /
Cc1cc2cc(CNC(=O)Nc3ccc(Cl)c(Cl)c3)ccc2n1C | . | . | . | . | 12.7
CC(=NCCCN(C)C)C1=C(O)c2ccccc2C1=O | . | . | / | 16.7 | .
CC(C)(C)[C@@H]1C=C(C(=O)N2CCCCCCC2)O[C@H](OCc2ccc(CO)cc2)C1 | . | / | . | / | /
CCCCCCCCCCCCCCCCCCNc1ccn(C2OC(COP(=O)(O)OCC3OC(n4cc(F)c(=O)[nH]c4=O)CC3O)C(O)C2O)c(=O)n1 (stereo not given) | / | . | . | . | 53
O=S(=O)(Nc1ccc(-c2ccc3nncn3n2)cc1)c1ccccc1Cl | / | . | . | . | .
C/C=C/c1ccc2c(c1)O[C@@H](CN(C)S(=O)(=O)c1ccc(F)cc1)[C@@H](C)CN([C@@H](C)CO)S2(=O)=O | . | / | . | / | /
C[C@H](CO)N1C[C@H](C)[C@H](CN(C)S(C)(=O)=O)Oc2c(NC(=O)Nc3ccc(C(F)(F)F)cc3)cccc2C1=O | . | / | . | / | /
Nc1nc(Nc2ccc(Cl)cc2)n[nH]1 | . | . | / | . | .
SMILES | Mtb BioA inh | Yp Topo-I inh | TcdB inh | BH1578 lux ind | FadD28 FP inh
COC(=O)c1sc(S(=O)(=O)Nc2c(C)nn(C)c2C)c(C(=O)OC)c1C | . | . | . | . | .
COc1ccc(C2C(C(C)=O)=C(C)N=c3s/c(=C\c4cc(C)n(C)c4C)c(=O)n32)c(OC)c1 (stereo not given) | . | . | / | . | 12
CCCNC(=O)NC[C@H]1CC[C@@H]2[C@@H](CN2S(=O)(=O)c2ccccc2[N+](=O)[O-])O1 | / | / | . | / | /
Cc1ccc(NC(=O)Cn2cc(C(=O)C3CC3)c3ccccc32)c(C)c1 | . | 76 | . | . | .
CCCc1nnc2n1N=C(c1ccc(OC)c(OC)c1)CS2 | / | . | . | . | .
CCCCn1c(=S)[nH]c2c(=O)n(C)c(=O)n(C)c21 | . | . | 52 | . | .
Oc1ccc(Cc2ccc(Cl)cc2)c(O)c1 | . | . | 10 | . | .
CN(C)c1ccc2nc3ccc(=O)cc-3sc2c1 | . | + | . | . | ?
CCOc1ccc2nc(NC(=O)c3ccc(S(=O)(=O)N4CCOCC4)cc3)sc2c1 | . | . | / | . | .
O=P(c1ccccc1)(c1ccccc1)c1nc(-c2ccccc2)oc1N1CCOCC1 | . | 58 | . | . | .
COCC(=O)N1CC[C@@H]2[C@H]1c1cc(-c3cccc(OC)c3)ccc1N(C)[C@H]2CO | / | / | 13 | / | /
C[C@@H]1CN([C@H](C)CO)C(=O)c2c(c3ccccc3n2C)-c2ccccc2CO[C@H]1CN(C)C(=O)[C@H](C)c1ccccc1 | / | / | . | / | /
CN(C)C(=O)c1ccc(-c2ccccc2[C@@H]2[C@H](C#N)N(C(=O)C3CCCC3)[C@H]2CO)cc1 | / | / | . | / | /
O=C(CN1C(=O)c2ccccc2C1=O)N(CCO)Cc1ccccc1 | . | . | . | . | 22
CCc1ccc(NC(=O)c2cc(C)on2)cc1 | . | . | 11 | . | .
O=S(=O)(O)c1cc(Cl)cc(N=Nc2ccc(O)cc2O)c1O | / | . | . | . | 34
COCC(=O)N1CC[C@H]2[C@@H]1c1cc(-c3cccc(OC)c3)ccc1N(C)[C@H]2CO | / | / | . | / | /
COCC(=O)N1CC[C@@H]2[C@H]1c1cc(-c3ccccc3)ccc1N(C)[C@H]2CO | / | / | 11 | / | /
CCc1ccc2oc(-c3cc(N)ccc3Cl)nc2c1 | . | . | 14 | . | .
O=S(=O)(Cc1cccc(F)c1)c1c[nH]c2ccccc12 | . | . | 15.5 | . | .
Oc1ccc(NC(=S)Nc2ccccc2)cc1 | . | . | 10.6! | . | .
Cc1cc(O)c(C=O)c2c1C(=O)Oc1c(CO)c(O)c3c(c1O2)C(O)OC3=O (stereo not given) | . | . | / | . | 17.9
CCC(=O)N1CC[C@@H]2[C@H]1c1cc(-c3ccc(F)cc3)ccc1N(C)[C@H]2CO | / | / | . | / | /
COc1ccc(C(=O)Oc2cccc3cccnc23)cc1[N+](=O)[O-] | / | . | . | . | .
Cc1cccc(N=C2NC(=O)/C(=C/C=C/c3ccco3)S2)c1C | / | . | / | . | 11.2
COc1ccccc1-c1cnc2c(c1)C(=O)N([C@@H](C)CO)C[C@@H](C)[C@@H](CN(C)Cc1ccncc1)O2 | . | / | . | / | /
CC(Sc1nnc(CNc2cccc3ccccc23)n1-c1ccccc1)C(=O)N/N=C/c1ccco1 (stereo not given) | . | . | / | . | 25
O=C1c2ccccc2C(=O)c2c(Nc3ccc(CCO)cc3)ccc(O)c21 | . | . | . | . | .
CO[C@@H]1CN(C)C(=O)c2cc(NS(=O)(=O)c3cccc(F)c3)ccc2OC[C@H](C)NC[C@H]1C | . | / | / | / | /
O=C(C[C@@H]1C[C@H]2c3cc(NC(=O)C4CCC4)ccc3O[C@H]2[C@H](CO)O1)NCc1cc(F)ccc1F | . | / | . | / | /
